# Shown are actives, neighbours in structure and some others; about 0.58% of the full set was active somewhere.
# CatB mix inh: inhibitors of human cathepsin B in compound mixtures; P07858; Purified cathepsin B, AMC dipeptide fluorescence; inhibition, %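 (ten-compound pools at 5 µM per compound and 50 µM total)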; hit rate 0.06% among 62,000; AID 488; in the data active = inhibition above about 22%, passing the limit was not always enough; inconclusive = no clear call, values can overlap the other calls;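 note: 0% = enzyme without compound and 100% = no enzyme blank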
# CatS block: human cathepsin S inhibition; hit rate 0.06% among 62,000; recombinant cathepsin S, AMC dipeptide fluorescence, pooled mixtures; inhibition, %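 (tested at 5 µM per compound within 10-compound mixtures)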; in the data active = inhibition above about 32%, passing the limit was not always enough; inconclusive = no clear call, values can overlap the other calls;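 note: 0% = enzyme without compound and 100% = blank without enzyme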
# CatL inh: blocks human cathepsin L protease activity. hit rate 0.17% among 58,000. inhibition, %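 (tested at 10 µM)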. purified cathepsin L, fluorogenic substrate, fluorescence; in the data active = inhibition above about 45%;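 note: 0% = enzyme with no compound and 100% = no enzyme blank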
# CatG inh: blocks human cathepsin G enzyme activity; P08311; purified enzyme, AMC-tetrapeptide fluorescence, pooled mixtures; inhibition, % at 5 µM (by protocol); hit rate 0.2% among 62,000; AID 581;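 active = inhibition above 20% in each of the two mixture wells holding the compound; inactive = inhibition of 20% or less in either well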;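 note: 0% = enzyme control without mixture and 100% = blank lacking enzyme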
# C1s inh: human complement C1s inhibition | purified C1s, fluorogenic AMC substrate, pooled mixtures | mean inhibition % of two 10-compound mixtures (stronger effect = higher value), % at 5 µM (by protocol) | hit rate 0.16% among 62,000 | AID 538;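 active = inhibition above 20% in each of the two 10-compound mixture wells holding the compound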;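 note: 0% = enzyme wells lacking compound mixture and 100% = no-enzyme blank wells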
# Target sequence (P09871 16-437 limits assumed): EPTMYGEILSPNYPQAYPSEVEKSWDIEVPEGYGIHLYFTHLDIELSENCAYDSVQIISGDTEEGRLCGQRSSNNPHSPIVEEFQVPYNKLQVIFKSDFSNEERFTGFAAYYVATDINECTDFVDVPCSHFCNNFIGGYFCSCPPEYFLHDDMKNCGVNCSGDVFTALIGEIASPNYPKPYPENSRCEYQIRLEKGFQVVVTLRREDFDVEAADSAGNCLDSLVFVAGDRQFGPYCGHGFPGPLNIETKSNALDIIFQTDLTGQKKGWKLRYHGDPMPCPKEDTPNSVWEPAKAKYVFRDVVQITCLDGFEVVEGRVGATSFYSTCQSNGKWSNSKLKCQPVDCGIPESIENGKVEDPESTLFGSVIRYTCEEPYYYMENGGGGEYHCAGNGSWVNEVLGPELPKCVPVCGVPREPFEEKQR
# Target sequence (P09871 438-688 limits assumed): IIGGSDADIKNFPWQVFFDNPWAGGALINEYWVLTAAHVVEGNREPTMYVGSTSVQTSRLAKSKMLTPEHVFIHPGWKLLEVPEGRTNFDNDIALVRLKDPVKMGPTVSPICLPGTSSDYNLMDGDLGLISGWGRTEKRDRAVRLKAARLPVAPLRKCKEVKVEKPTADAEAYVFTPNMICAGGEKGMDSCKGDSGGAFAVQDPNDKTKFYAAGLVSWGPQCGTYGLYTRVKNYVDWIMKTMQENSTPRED
# CatB block: blocks human cathepsin B protease activity. P07858. AID 453. hit rate 0.1% among 63,000. inhibition, %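 (tested at 10 µM)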. purified cathepsin B, fluorogenic substrate, fluorescence; in the data active = inhibition above about 21%;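 note: 0% = enzyme with no compound and 100% = no enzyme blank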
# * hit, by the source's call; ? = inconclusive; nt = no result given.
SMILES,CatB mix inh,CatS block,CatL inh,CatG inh,C1s inh,CatB block
COc1ccc2c(c1)N(C)C(=O)CC(c1ccccc1)=N2,1,10,17,9,-3,2
C=COCCn1c(-c2nonc2N)nc2ccccc21,55*,?,86*,6,4,15
COc1ccccc1OCC(=O)Nc1oc(-c2ccccc2)c(-c2ccccc2)c1C#N,-3,4,nt,-3,-28,55*
CCOC(=O)CCc1nc2ccccc2[nH]1,0,-5,-3,-10,-18,0
CCOC(=O)C1CCCN(C(=O)c2ccc3c(c2)NC(=O)C(N2CCOCC2)S3)C1 (stereo not given),-2,11,14,5,-15,0
CCOC(=O)N1CC=C2C(C#N)=C(N)C(C#N)(C#N)[C@H](c3ccccc3OCC)[C@H]2C1,7,14,5,10,64*,2
CC(C)(C)OC(=O)N1CCCC1C(=O)NC(Cc1ccccc1)C(=O)O (stereo not given),4,1,8,7,9,-2
O=S(=O)(c1ccccc1F)N(Cc1ccco1)Cc1nnc(-c2ccccc2Br)o1,-3,-13,47*,-2,0,-2
O=C(NCCCN1CCc2ccccc2C1)C1CCN(c2nnc(-n3cccc3)s2)CC1,-10,2,78*,-4,-32,-4
CN(CCNC(=O)c1cc2c(=O)n(C)c3ccccc3c2n1C)Cc1ccccc1,1,72*,nt,13,17,4
Cn1c(C(=O)NCCCN2CCN(c3ccccc3F)CC2)cc2c(=O)n(C)c3ccccc3c21,5,34,6,4,12,4
CC1CC(C)CN(c2nc3c(c(=O)[nH]c(=O)n3C)n2CCSc2nc3ccccc3o2)C1 (stereo not given),5,5,nt,2,-3,-9
CCCN(CCC)CCNC(=O)C(NS(=O)(=O)c1ccc2c(c1)CCC(=O)N2)c1ccccc1 (stereo not given),7,82*,25,4,-1,1
O=C1NCC2=C1C(c1ccc(Br)cc1)Nc1ccccc1N2 (stereo not given),-5,-5,-3,-13,-58,-4
Cc1cccc(N2CCN(C(=O)c3cc4c(=O)n(C)c5ccccc5c4n3C)CC2C)c1 (stereo not given),4,6,-4,10,16,-1
COc1ccc(CC(=O)OCc2cc3ccccc3[nH]c2=O)cc1,3,-2,9,-9,67*,0
O=C(CCCc1cccs1)Nc1nc2c(s1)CCCC2,7,7,48*,-3,-20,-2
O=C(CSc1nc2ccccc2[nH]1)NCc1ccco1,-6,10,21,10,1,1
COc1cccc(Cn2c(-c3nonc3N)nc3ccccc32)c1,15,-1,50*,-1,-1,39*
O=C(NCCCN1CCN(Cc2ccccc2)CC1)C1CCN(c2nnc(-n3cccc3)s2)CC1,1,9,64*,0,1,3
COc1ccc2oc(C(=O)C3CC3)c(NC(=O)CCCN3C(=O)c4ccccc4C3=O)c2c1,2,-4,-2,8,-1,0
COc1ccc(S(=O)(=O)n2nc(OC(=O)c3cccs3)cc2N)cc1,68*,0,-4,38*,-16,76*
Cn1c(C(=O)NCCCN2CCCC2=O)cc2c(=O)n(C)c3ccccc3c21,4,1,1,7,1,0
C#CCOC(=O)c1ccccc1C(=O)n1nnc2ccccc21,9,17,-5,39*,47*,5
O=C(c1csc2ccccc12)n1cccn1,8,3,8,52*,50*,2
SMILES,CatB mix inh,CatS block,CatL inh,CatG inh,C1s inh,CatB block
CC1CCN(C(=O)C2CCN(C(=O)c3cc4sccc4n3Cc3ccc(F)cc3)CC2)CC1,1,-2,54*,7,-4,1
COc1ccccc1OCc1ccc(C(=O)n2nc(C)c(Cl)c2C)o1,6,7,24,6,-2,3
COc1cccc(C2/C(=C(\O)c3ccc4c(c3)OCCO4)C(=O)C(=O)N2CCCN(C)C)c1OC (stereo not given),nt,nt,-1,nt,nt,-5
CC(=O)Nc1nc2n(n1)C(c1ccc(F)cc1)C=C(c1ccccc1)N2 (stereo not given),-2,6,49*,-4,-15,-2
COCCNC(=O)C(c1cccc(OC)c1)N(C(=O)Cn1nnc2ccccc21)c1cccnc1 (stereo not given),-4,10,5,9,4,23*
O=C(Oc1cc2oc(=O)c3c(c2cc1Cl)CCCC3)c1ccco1,-2,-17,-6,6,-27,0
Cc1ccc(Cl)cc1N1CCN(C(=O)c2cc3c(=O)n(C)c4ccccc4c3n2C)CC1,-1,23,19,-1,-3,0
CN/C=C1\C(=O)C(C)(C)Oc2ccc3ccc(=O)oc3c21,5,1,12,10,23*,5

# Screening data: PubChem BioAssay, PCMD
